Experimental data taken from PubChem BioAssay AID1159580 (chemical genetic matrix, 2015).
About 2,000 (36%) of roughly 5,500 compounds were called active. Not shown: some 18% with an inconclusive outcome. No stated cut-off is given here; in the data, active means normalized growth mostly below about 0.91 (no sharp cut-off); inconclusive means no clear call, values can overlap the other calls; inactive means mostly above about 0.92. Some of the results follow.

Experiment: chemical genetic growth profiling, strain panel (AID 1159580);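 further: tested at 20 µM; growth read once vehicle control cultures reached saturation at 30 °C; 1 = growth at the plate median or of vehicle wells; lower values mean less growth of the strain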
Conditions: growth OD

Measured: normalized growth

COc1ccccc1-c1cc(=O)c2c(OC)cccc2o1
active: S. cerevisiae deletion strains, locus YDL192W, strain arf1, active compounds read low 0.892 | S. cerevisiae deletion strains, locus YJL095W, strain BCK1, active compounds read low 0.773 | S. cerevisiae deletion strains, locus YLR418C, strain cdc73, active compounds read low 0.77 | S. cerevisiae deletion strains, locus YNL307C, strain MCK1, active compounds read low 0.88 | S. cerevisiae deletion strains, locus YOR184W, strain ser1, active compounds read low 0.837
inactive: S. cerevisiae deletion strains, locus YBR021W, strain FUR4, active compounds read low 0.99 | S. cerevisiae deletion strains, locus YBR229C, strain ROT2, active compounds read low 0.973 | S. cerevisiae deletion strains, locus YCL029C, strain bik1, active compounds read low 1 | S. cerevisiae deletion strains, locus YDL035C, strain GPR1, active compounds read low 0.953 | S. cerevisiae deletion strains, locus YDL074C, strain BRE1, active compounds read low 0.923 | S. cerevisiae deletion strains, locus YDL101C, strain DUN1, active compounds read low 0.966 | S. cerevisiae deletion strains, locus YDL185W, strain tfp1, active compounds read low 0.987 | S. cerevisiae deletion strains, locus YDR101C, strain arx1, active compounds read low 0.987 | S. cerevisiae deletion strains, locus YDR162C, strain NBP2, active compounds read low 0.95 | S. cerevisiae deletion strains, locus YDR318W, strain mcm21, active compounds read low 0.935 | S. cerevisiae deletion strains, locus YDR388W, active compounds read low 0.985 | S. cerevisiae deletion strains, locus YDR502C, strain sam2, active compounds read low 0.944 | S. cerevisiae deletion strains, locus YEL061C, strain CIN8, active compounds read low 0.977 | S. cerevisiae deletion strains, locus YER110C, active compounds read low 0.977 | S. cerevisiae deletion strains, locus YER155C, strain BEM2, active compounds read low 1.01 | S. cerevisiae deletion strains, locus YER167W, strain BCK2, active compounds read low 0.996 | S. cerevisiae deletion strains, locus YGL078C, strain dbp3, active compounds read low 0.983 | S. cerevisiae deletion strains, locus YGL086W, strain mad1, active compounds read low 0.99 | S. cerevisiae deletion strains, locus YGL248W, strain PDE1, active compounds read low 0.942 | S. cerevisiae deletion strains, locus YGR078C, strain PAC10, active compounds read low 0.938 | S. cerevisiae deletion strains, locus YGR135W, strain pre9, active compounds read low 0.915 | S. cerevisiae deletion strains, locus YGR252W, strain gcn5, active compounds read low 0.776 | S. cerevisiae deletion strains, locus YHR030C, strain SLT2, active compounds read low 0.991 | S. cerevisiae deletion strains, locus YHR079C, strain IRE1 (second series), active compounds read low 0.979 | S. cerevisiae deletion strains, locus YHR094C, strain hxt1, active compounds read low 0.996 | S. cerevisiae deletion strains, locus YHR129C, strain ARP1, active compounds read low 0.967 | S. cerevisiae deletion strains, locus YHR200W, strain rpn10, active compounds read low 0.98 | S. cerevisiae deletion strains, locus YIL066C, strain RNR3, active compounds read low 0.961 | S. cerevisiae deletion strains, locus YIL073C, strain SPO22, active compounds read low 0.931 | S. cerevisiae deletion strains, locus YIL125W, strain kgd1, active compounds read low 1.01 | S. cerevisiae deletion strains, locus YIR030C, strain dcg1, active compounds read low 0.969 | S. cerevisiae deletion strains, locus YJL134W, strain LCB3, active compounds read low 0.988 | S. cerevisiae deletion strains, locus YJL168C, strain set2, active compounds read low 0.971 | S. cerevisiae deletion strains, locus YJL187C, strain SWE1 (second series), active compounds read low 0.954 | S. cerevisiae deletion strains, locus YJR043C, strain POL32, active compounds read low 0.999 | S. cerevisiae deletion strains, locus YJR075W, strain HOC1, active compounds read low 0.987 | S. cerevisiae deletion strains, locus YKL009W, strain mrt4, active compounds read low 0.968 | S. cerevisiae deletion strains, locus YKL068W, active compounds read low 0.993 | S. cerevisiae deletion strains, locus YKL085W, strain MDH1 (second series), active compounds read low 0.982 | S. cerevisiae deletion strains, locus YKL085W, strain MDH1, active compounds read low 0.982 | S. cerevisiae deletion strains, locus YKL190W, strain CNB1, active compounds read low 0.972 | S. cerevisiae deletion strains, locus YKR001C, strain vps1, active compounds read low 0.916 | S. cerevisiae deletion strains, locus YLR039C, strain RIC1, active compounds read low 0.872 | S. cerevisiae deletion strains, locus YLR058C, strain SHM2, active compounds read low 0.96 | S. cerevisiae deletion strains, locus YLR102C, strain apc9, active compounds read low 0.988 | S. cerevisiae deletion strains, locus YLR262C, strain YPT6, active compounds read low 0.815 | S. cerevisiae deletion strains, locus YLR268W, strain sec22, active compounds read low 0.98 | S. cerevisiae deletion strains, locus YLR330W, strain CHS5, active compounds read low 0.976 | S. cerevisiae deletion strains, locus YLR342W, strain FKS1 (second series), active compounds read low 0.894 | S. cerevisiae deletion strains, locus YLR371W, strain rom2, active compounds read low 0.979 | S. cerevisiae deletion strains, locus YML016C, strain PPZ1, active compounds read low 0.983 | S. cerevisiae deletion strains, locus YML032C, strain rad52, active compounds read low 0.951 | S. cerevisiae deletion strains, locus YML124C, strain tub3, active compounds read low 0.983 | S. cerevisiae deletion strains, locus YMR078C, strain ctf18, active compounds read low 0.969 | S. cerevisiae deletion strains, locus YMR223W, strain ubp8, active compounds read low 0.916 | S. cerevisiae deletion strains, locus YMR263W, strain SAP30, active compounds read low 0.958 | S. cerevisiae deletion strains, locus YMR307W, strain GAS1, active compounds read low 0.72 | S. cerevisiae deletion strains, locus YNL067W, strain RPL9B, active compounds read low 0.982 | S. cerevisiae deletion strains, locus YNL153C, strain GIM3, active compounds read low 0.974 | S. cerevisiae deletion strains, locus YNL233W, strain BNI4, active compounds read low 0.922 | S. cerevisiae deletion strains, locus YNL250W, strain rad50, active compounds read low 0.999 | S. cerevisiae deletion strains, locus YNL271C, strain bni1, active compounds read low 0.969 | S. cerevisiae deletion strains, locus YNL298W, strain CLA4, active compounds read low 0.965 | S. cerevisiae deletion strains, locus YNL322C, strain KRE1, active compounds read low 0.978 | S. cerevisiae deletion strains, locus YNR052C, strain pop2, active compounds read low 0.958 | S. cerevisiae deletion strains, locus YOL006C, strain TOP1, active compounds read low 0.762 | S. cerevisiae deletion strains, locus YOL012C, strain htz1 1.44 | S. cerevisiae deletion strains, locus YOL147C, strain pex11, active compounds read low 0.975 | S. cerevisiae deletion strains, locus YOR061W, strain CKA2, active compounds read low 0.972 | S. cerevisiae deletion strains, locus YOR069W, strain VPS5, active compounds read low 0.982 | S. cerevisiae deletion strains, locus YOR136W, strain idh2, active compounds read low 1 | S. cerevisiae deletion strains, locus YOR144C, strain elg1, active compounds read low 0.996 | S. cerevisiae deletion strains, locus YOR316C, strain cot1, active compounds read low 0.992 | S. cerevisiae deletion strains, locus YPL241C, strain CIN2, active compounds read low 0.974 | S. cerevisiae deletion strains, locus YPR119W, strain clb2, active compounds read low 0.982 | S. cerevisiae deletion strains, locus YPR141C, strain kar3, active compounds read low 0.987 | S. cerevisiae deletion strains, locus YPR163C, strain tif3, active compounds read low 0.964 | S. cerevisiae deletion strains, locus YPR167C, strain met16, active compounds read low 0.969 | S. cerevisiae deletion strains, strain wtn01, active compounds read low 1 | S. cerevisiae strains, strain wild type, active compounds read low 0.975
